Results published in PubChem BioAssay.
“And” between values parts separate entries of the source, which are not always exact repeats. Identical values can stand only once. For some of these results: Entries with a potency or affinity are not part of this list. The source made the active and inactive calls. Unless noted, the rule behind the calls is not given here.

How the values were obtained:
[1] = P. berghei load reduction in hepatocytes – cell-based, HepG2, luciferase luminescence, HepG2 viability, primary screen (AID 624349; in the data active = parasite load remaining mostly below about 12%, no sharp cut-off; inactive = mostly above about 10%;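 note: 100% = mean of DMSO negative control wells on the same plate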); conditions: P. berghei liver stage in HepG2, luciferase luminescence, concentration not given here; parasite load remaining: stronger effect = lower value; viability: measured here: HepG2 viability without parasites
[2] = modulation of C. elegans fzo-1 (AID 1259413);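 note: fzo-1 mutant C. elegans worms in liquid wells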; conditions: C. elegans fzo-1 modulator screen, mean read-out; stronger effect = higher value
[3] = galactose survival enhancers in mitochondrial complex I cybrids – cell-based, galactose medium, ATP luminescence, primary screen (AID 1645843;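 active = z-score of at least 1.8 in each of two replicates, scored against plate mean and spread of sample wells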;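 note: positive z means more ATP and so rescue of galactose-driven cybrid death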); conditions: complex I mutant cybrid cells, 72 h, stronger effect = higher value
[4] = blockers of polyQ-driven CASP3 activation – cell-based (AID 1583); conditions: polyglutamine-induced caspase-3 activation, cell assay; stronger effect = higher value;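 tested at 10 µM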
[5] = yeast 75Q aggregation reduction – 75Q-TubU reporter (AID 1593); conditions: Yeast 75Q polyglutamine aggregation reporter
[6] = restoration of touch response, mutant HTT neurons – whole organism, C. elegans mechanosensory neurons, N-terminal huntingtin (AID 1599); conditions: C. elegans polyQ-huntingtin mechanosensory neurons, stronger effect = higher value
[7] = blockers of cytochrome c efflux from mitochondria – biochemical, purified mitochondria (AID 1603); conditions: stronger effect = lower value;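 note: mouse liver mitochondria challenged with calcium chloride; signal normalized to the plate average as 100%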
[8] = polyglutamine aggregate formation blockers (AID 1604); conditions: polyglutamine-induced protein aggregation inhibition assay; stronger effect = higher value; tested at 2.5 µM
[9] = glutamate transport activators, MN-1 cells, MN-1 cell line (AID 1612); conditions: MN-1 motor neuron cells, stronger effect = higher value;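 note: tested at 1 µM final; 0% = mean of DMSO vehicle wells on each plate; positive means more glutamate uptake than control and negative means less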
[10] = 75Q-TubH aggregate inhibition, S. cerevisiae, yeast (AID 1616); conditions: S. cerevisiae 75Q-TubH polyglutamine aggregation suppression; stronger effect = higher value
[11] = compounds altering viability of human ES cells (AID 493140); conditions: human embryonic stem cell survival screen; stronger effect = higher value;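 note: cells exposed to compounds for four days before counting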
[12] = signal quenchers or enhancers, Cy5 substrate/SSB – biochemical, NIH Clinical Collection, E. coli SSB, artefact control for HCV NS3 helicase inhibitor project (AID 743268); conditions: Cy5-oligo bound E. coli SSB, fluorescence interference
[13] = tested on: Hepatitis C virus NS3 helicase; experiment: blockers of NS3h binding to DNA – biochemical, fluorescence polarization, NIH Clinical Collection, primary screen (AID 743270); conditions: NS3 helicase binding to Cy5-dT15 DNA, stronger effect = higher value, concentration not given here
[14] = target: Single-stranded DNA-binding protein (Escherichia coli (strain K12)) (UniProt P0AGE0); experiment: SSB-ssDNA binding inhibitors – biochemical, fluorescence polarization, NIH Clinical Collection, counter-screen for HCV NS3 helicase inhibitor project (AID 743271; in the data active = inhibition above about 28%); conditions: E. coli SSB-DNA binding, stronger effect = higher value, concentration not given here
[15] = compounds distorting NS3 helicase fluorescence signal – biochemical, NIH Clinical Collection, artefact control for HCV NS3 helicase inhibitor project (AID 743272); conditions: fluorescence interference counterscreen, HCV NS3 helicase assay; stronger effect = lower value;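 note: HCV NS3 helicase with a Cy5 labelled single stranded DNA probe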
[16] = blockers of cellular phospholipid synthesis – cell-based, LOPAC library, screen 4, primary screen (AID 1347384); conditions: animal cells, phospholipid biosynthesis inhibition screen; at 10 µM
[17] = tested on: F380Y/beta1; experiment: BK channel mutant inhibitors and activators – cell-based, U2OS BacMam, thallium flux, beta subunits, selectivity assay, profiling panel (AID 1259406;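 active = thallium flux through the channel raised or lowered by more than 3 SD from vehicle-only wells, actives on both sides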;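 note: initial slope of Thallos dye fluorescence rise after thallium is added; log ratio against the mean of 0.3% DMSO vehicle wells on the same plate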); conditions: U2OS BacMam BK variants, at 30 µM
[18] = tested on: F380Y/beta4; experiment: as above; conditions: U2OS BacMam BK variants, at 30 µM
[19] = tested on: R275C/beta4; experiment: as above; conditions: U2OS BacMam BK variants, at 30 µM
[20] = tested on: R275C/Slo1WT/beta2; experiment: as above; conditions: U2OS BacMam BK variants, at 30 µM

Compound: CCOC(=O)C1=C(COCCN)NC(C)=C(C(=O)OC)C1c1ccccc1Cl (stereo unspecified)
- parasite load remaining [1]: 22.9% (inactive) and 39.3% (inactive) and 49.9% (inactive)
- viability [1]: 107% and 67.5% and 111%
- mean signal [2]: 214 (inactive)
- z-score [3]: -0.815 (inactive) and -0.625 (inactive) and 0.7 (inactive)

Compound: CN(C)CCOC(c1ccccc1)c1ccccc1
- inhibition [4]: 15.6%
- score [5]: 1.18
- rescue above control [6]: -3.14
- cytochrome c release ratio [7]: 1.11
- inhibition of aggregation [8]: 85.2%
- glutamate uptake change [9]: 8.03%
- aggregation suppression score [10]: 1.07
- survival [11]: 14 (inactive)
- fluorescence ratio [12]: 1.02 (inactive)
- inhibition [13]: -1.19% (inactive)
- inhibition [14]: 5.29% (inactive)
- fluorescence ratio [15]: 0.99 (inactive)
- mean signal [2]: 216 (inactive)
- outcome [16]: inactive
- z-score [3]: -0.255 (inactive) and 0.81 (inactive) and 0.09 (inactive)

Compound: Nc1c2c(nc3ccccc13)CCCC2
- inhibition [4]: -14.1%
- score [5]: 1.21
- rescue above control [6]: -13.1
- cytochrome c release ratio [7]: 0.63
- inhibition of aggregation [8]: 38.8%
- glutamate uptake change [9]: 4.59%
- aggregation suppression score [10]: 1.23
- survival [11]: 6.42 (inactive)
- fluorescence ratio [12]: 0.95 (inactive)
- inhibition [13]: -4.36% (inactive)
- inhibition [14]: -0.1% (inactive)
- fluorescence ratio [15]: 0.85 (inactive)
- mean signal [2]: 215 (inactive)
- outcome [16]: inactive

Compound: C=CCCCCCCCCC(=O)O
- parasite load remaining [1]: 49.2% (inactive)
- viability [1]: 96.2%

Compound: C#C[C@]1(O)CC[C@H]2[C@@H]3CCC4=CC(=O)CC[C@@H]4[C@H]3CC[C@@]21CC
- survival [11]: 3.67 (inactive)
- parasite load remaining [1]: 51.8% (inactive) and 75.6% (inactive) and 14.7% (inactive)
- viability [1]: 93.6% and 73.1% and 73.5%
- fluorescence ratio [12]: 1.02 (inactive)
- inhibition [13]: -3.56% (inactive)
- inhibition [14]: -0.1% (inactive)
- fluorescence ratio [15]: 0.96 (inactive)
- z-score [3]: 0.335 (inactive)
- log fold change Tl+ flux [17]: 0.149 (active)
- log fold change Tl+ flux [18]: -0.00261 (inactive)
- log fold change Tl+ flux [19]: -0.0556 (inactive)
- log fold change Tl+ flux [20]: -0.0344 (inactive)

Compound: CC(=O)OCC(=O)[C@@]12OC(C)(C)O[C@@H]1C[C@H]1[C@@H]3C[C@H](F)C4=CC(=O)C=C[C@]4(C)[C@@]3(F)[C@@H](O)C[C@@]12C
- survival [11]: 3.25 (inactive)
- parasite load remaining [1]: 84.8% (inactive) and 108% (inactive)
- viability [1]: 105% and 96.2%
- fluorescence ratio [12]: 1.05 (inactive)
- inhibition [13]: 4.09% (inactive)
- inhibition [14]: -1.24% (inactive)
- fluorescence ratio [15]: 1.01 (inactive)
- z-score [3]: 0.355 (inactive)
- log fold change Tl+ flux [17]: 0.0412 (inactive)
- log fold change Tl+ flux [18]: 0.048 (inactive)
- log fold change Tl+ flux [19]: 0.0407 (inactive)
- log fold change Tl+ flux [20]: 0.0498 (inactive)

Compound: O=C1N=C(O)CN1/N=C/c1ccc(-c2ccc([N+](=O)[O-])cc2)o1
- inhibition [4]: 24%
- score [5]: 1.7
- rescue above control [6]: -1.39
- cytochrome c release ratio [7]: 0.66
- inhibition of aggregation [8]: 71.6%
- glutamate uptake change [9]: -2.24%
- aggregation suppression score [10]: 1.1
- survival [11]: 28.9 (inactive)
- parasite load remaining [1]: 21.2% (inactive) and 82.2% (inactive) and 9.57% (inactive)
- viability [1]: 47.1% and 91.4% and 102%
- mean signal [2]: 232 (inactive)
- z-score [3]: -0.315 (inactive) and -0.365 (inactive)

Compound: C#C[C@]1(O)CC[C@H]2[C@@H]3CCC4=Cc5oncc5C[C@]4(C)[C@H]3CC[C@@]21C
- survival [11]: 10.4 (inactive)
- fluorescence ratio [12]: 1.05 (inactive)
- inhibition [13]: -3.18% (inactive)
- inhibition [14]: 4.1% (inactive)
- fluorescence ratio [15]: 1.01 (inactive)
- z-score [3]: -1.4 (inactive) and -1.46 (inactive)
- log fold change Tl+ flux [17]: 0.032 (inactive)
- log fold change Tl+ flux [18]: -0.0261 (inactive)
- log fold change Tl+ flux [19]: 0.0847 (inactive)
- log fold change Tl+ flux [20]: -0.016 (inactive)

Compound: CNC(=O)Oc1ccc2c(c1)[C@]1(C)CCN(C)[C@@H]1N2C
- inhibition [4]: 8.95%
- score [5]: 1.22
- rescue above control [6]: 1.05
- cytochrome c release ratio [7]: 1.08
- inhibition of aggregation [8]: 39.4%
- glutamate uptake change [9]: -18.2%
- aggregation suppression score [10]: 1.03
- survival [11]: 7.25 (inactive)
- outcome [16]: inactive
- z-score [3]: -0.835 (inactive) and -0.865 (inactive)

Compound: CN1CCN(CCCN2c3ccccc3Sc3ccc(C(F)(F)F)cc32)CC1
- inhibition [4]: -8.73%
- score [5]: 1.12
- rescue above control [6]: 0
- cytochrome c release ratio [7]: 2.01
- inhibition of aggregation [8]: 65.5%
- glutamate uptake change [9]: 16.2%
- aggregation suppression score [10]: 1.63
- survival [11]: 1.83 (inactive)
- fluorescence ratio [12]: 0.87 (inactive)
- inhibition [13]: -1.19% (inactive)
- inhibition [14]: 1.44% (inactive)
- fluorescence ratio [15]: 0.85 (inactive)
- mean signal [2]: 265 (inactive)
- outcome [16]: inactive
- z-score [3]: -1.38 (inactive) and -1.44 (inactive) and -1.35 (inactive)
